Calls of active or inactive are those of the source.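 The calls were made as follows: active = valid curve fit, half-maximal dose at most 10 µM, and binding change across doses at least 30%; inactive = the rest.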
Tested on: Rab7 GTPase, wild type (Canis lupus familiaris)
Assay: inhibition of Bodipy-GTP binding to Rab7 – biochemical, dog Rab7, bead multiplex flow cytometry, round 1, Cdc42 probe extension project, SAR follow-up (AID 588393)
Settings: GST-Rab7 beads, Bodipy-FL-GTP binding, EDTA; series mostly up to 100 µM

SMILES | outcome
NS(=O)(=O)c1ccc(N2N=C(c3ccccc3)CC2c2ccccc2)cc1 (stereo not drawn) | inactive
O=C(C#Cc1ccccc1)c1cccc([N+](=O)[O-])c1 | inactive
COc1ccc(C2CC(c3ccccc3)=NN2c2ccc(S(N)(=O)=O)cc2)cc1 (stereo not drawn) | inactive
